# Test results taken from PubChem BioAssay AID2242 (National Center for Advancing Translational Sciences (NCATS), 2010).
# Hit rate of the full screen: of about 200,000 compounds, about 720 (0.36%) were called active. About 8% were inconclusive and are not listed. The call rests on the fitted dose curve; in most records, active means well fitted activation curve with a large enough effect; inconclusive means small, poorly fitted or top-dose-only effect, or effect the other way, or another doubt; inactive means flat fitted curve, though single readings scatter. The list shows a part of the results.
# Target: Lysosomal alpha-glucosidase (Homo sapiens) (UniProt P10253)
# Assay: qHTS Assay for Activators of Human alpha-Glucosidase as a Potential Chaperone Treatment of Pompe Disease; further: nearly all actives have a fitted effect of over 80% in size
# Settings: purified enzyme, 4-MU-alpha-glucoside fluorescence, 20 min; series mostly up to 76.9 µM
# In short: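 Fluorogenic assay, 4 nM enzyme, 400 uM 4-methylumbelliferyl-[…], pH 5.0 citrate/phosphate buffer with 0.005% Tween-20, compounds up to 77 uM, 20 min at room temperature. NaOH/glycine stop, Ex 365/Em 440 nm; AC50 from Hill fits.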
# Potency means the concentration at half of the fitted maximal effect.
row,Structure (SMILES),Potency
1,O=C(Cc1cc(=O)oc2cc(O)ccc12)NCC1CCC(C(=O)O)CC1 (configuration not stated),35.5 µM (active)
2,Cc1c2c(n3c(nc4ccccc43)c1C#N)N(CCCN(C)C)CC2,35.5 µM (active)
3,COCC(C)OC(=O)c1c(N)n(CC(C)C)c2nc3ccccc3nc12 (configuration not stated),35.5 µM (active)
4,CCc1nnc(NC(=O)CSc2nc(C)c3c(c2C#N)CCCC3)s1,35.5 µM (active)
5,N#Cc1c(N)n(CCCN2CCOCC2)c2nc3ccccc3nc12,35.5 µM (active)
6,O=C1NC(c2ccco2)Nc2sc3c(c21)CCN(Cc1ccccc1)C3 (configuration not stated),35.5 µM (active)
7,COC(=O)C1=CN(C(C)C)C=C(C(=O)OC)C1c1cccc(OC)c1,28.2 µM (active)
8,Nc1c(C(=O)NCCN2CCOCC2)c2nc3ccccc3nc2n1CCc1ccccc1F,39.8 µM (active)
9,CC(=O)c1ccc(-c2cccs2)s1,35.5 µM (active)
10,N#Cc1c(NC2CCCCC2)nc(-c2ccco2)c2c1CCCC2,35.5 µM (active)
11,CN1C(=O)c2ccccc2N(C)C1c1ccccc1Cl (configuration not stated),39.8 µM (active)
12,CCC(=O)N1N=C(c2ccc(NS(=O)(=O)CC)cc2)CC1c1ccc(C)cc1 (configuration not stated),35.5 µM (active)
13,O=C(Nc1cccc(-c2cn3cccnc3n2)c1)c1ccco1,28.2 µM (active)
14,CCCN(CCC)CCCNC(=O)c1cc2cc3ccc(OC)cc3nc2o1,28.2 µM (active)
15,COCCN1C=C(C(=O)OC)C(c2ccccc2Cl)C(C(=O)OC)=C1,31.6 µM (active)
16,CCOC(=O)c1c(N)n(CC(C)NC(=O)C2CC2)c2nc3ccccc3nc12 (configuration not stated),35.5 µM (active)
17,CCOC(=O)c1cc2c(=O)n3ccccc3nc2n(CCOC)c1=NC(=O)C(C)(C)C,35.5 µM (active)
18,COC(=O)c1cc2c(s1)-c1ccccc1OC2,35.5 µM (active)
19,COc1ccc(OC)c(C=Nc2ccccc2-c2nc3ccccc3[nH]2)c1,28.2 µM (active)
20,CNc1nnc(-c2ccc(N(C)C)cc2)s1,35.5 µM (active)
21,CC(=O)Nc1c(OC(C)=O)ccc2c(C)cc(=O)oc12,35.5 µM (active)
22,Nc1ccc(-c2nc3ccc(-c4nc5ccccc5o4)cc3[nH]2)cc1,28.2 µM (active)
23,O=c1oc2c(CN3CCCCC3)c(O)ccc2c2c1CCCC2,35.5 µM (active)

row,Structure (SMILES),Potency
1,CCCCCn1c(N)c(C#N)c2nc3ccccc3nc21,35.5 µM (active)
2,COCCn1c(N)c(S(=O)(=O)c2cccs2)c2nc3ccccc3nc21,35.5 µM (active)
3,CCOP(=O)(OCC)c1nc(/C=C/c2ccccc2)oc1NCc1ccc(OC)cc1,35.5 µM (active)
4,Clc1ccc(-c2nc3ncccn3c2Cl)cc1,22.4 µM (active)
5,CCOCCCn1c(=NC(C)=O)c(C#N)cc2c(=O)n3ccccc3nc21,31.6 µM (active)
6,COc1cccc(-c2ccc(C#N)c(=O)[nH]2)c1,39.8 µM (active)
7,CCOCCCn1c(=NC(C)=O)c(C(=O)OCC)cc2c(=O)n3ccccc3nc21,39.8 µM (active)
8,Cc1ccc(-c2cc(C(=O)O)c3sc(N4CCCCC4)nc3n2)cc1,28.2 µM (active)
9,Cc1cccn2c(=O)c3cc(C#N)c(=O)n(Cc4cccnc4)c3nc12,3.98 µM (active)
10,Nc1nc(N)c2nc(-c3ccccc3)c(N)nc2n1,39.8 µM (active)
11,COC(=O)c1ccc2c(=O)n(CCCCCC(=O)NCc3ccccn3)c(=O)[nH]c2c1,31.6 µM (active)
12,Cn1c(C(=O)NCC2CCCO2)cc2c(=O)n3ccccc3nc21 (configuration not stated),31.6 µM (active)
13,CCCCNC(=O)CCC(=O)Nc1ccc2nc(N3CCC(C)CC3)cc(C)c2c1,39.8 µM (active)
14,c1coc(CNc2nc(N3CCCCC3)nc3ccccc23)c1,39.8 µM (active)
15,CCOP(=O)(OCC)c1nc(-c2cccc3ccccc23)oc1NCc1ccc(OC)cc1,35.5 µM (active)
16,COCCNC(=O)c1c(N)n(CCCn2ccnc2)c2nc3ccccc3nc12,35.5 µM (active)
17,CCOc1cc(C2C3=C(CCCC3=O)N(CCC(=O)O)C3=C2C(=O)CCC3)ccc1OS(=O)(=O)c1ccc(C)cc1,35.5 µM (active)
18,COc1ccccc1C1CC(c2ccco2)=NN1c1ccccc1 (configuration not stated),31.6 µM (active)
19,Cc1ccc2sc(-c3ccc(NC(=O)/C=C\C(=O)O)cc3)nc2c1,39.8 µM (active)
20,CCOC(=O)c1cnc2cc3c(cn2c1=O)CCCC3,28.2 µM (active)
21,COc1ccc(-c2cn3cccnc3n2)cc1Br,35.5 µM (active)
22,CC(=O)Nc1ccc(C2=NN(c3ccccc3)C(c3cccs3)C2)cc1 (configuration not stated),28.2 µM (active)
23,Cc1c(C#N)c(N)nc2c3c(sc12)NC(=O)CC3c1ccccc1 (configuration not stated),5.01 µM (active)

row,Structure (SMILES),Potency
1,C/C(=N\NC(=O)CC#N)c1cc2ccc(O)cc2oc1=O,35.5 µM (active)
2,CCCC(=O)Oc1ccc2c(C)cc(=O)oc2c1,35.5 µM (active)
3,CCOC(=O)c1cc2c(s1)-c1c(C)cccc1OC2,35.5 µM (active)
4,CCCCCn1c(=O)[nH]c2cc(C(=O)O)ccc2c1=O,35.5 µM (active)
5,O=C(c1cc2c(s1)-c1ccccc1OC2)N1CCCC1,28.2 µM (active)
6,CC(C)Nc1oc(-c2cccc3ccccc23)nc1C#N,35.5 µM (active)
7,CCN(CC)C(=O)c1cc2c(=O)n3ccccc3nc2s1,31.6 µM (active)
8,O=C(O)c1cc(-c2ccc(Cl)s2)nc2ccccc12,35.5 µM (active)
9,Fc1ccc(-n2c(-c3ccco3)nc3nc4ccccc4nc32)cc1,7.94 µM (active)
10,CCC(=O)Nc1c(C#N)c2nc3ccccc3nc2n1-c1ccccc1C,39.8 µM (active)
11,CCc1cc2c(C)cc(=O)oc2cc1OC(=O)C1CCCN1C(=O)OC(C)(C)C (configuration not stated),31.6 µM (active)
12,O=C(c1cc2c(s1)-c1ccccc1OC2)N1CCc2ccccc2C1,35.5 µM (active)
13,CCOC(=O)c1cc2ccc(OC(=O)c3ccco3)cc2oc1=O,35.5 µM (active)
14,CCN(CC)CCNC(=O)c1ccc2c(=O)n(CCc3ccccc3)c(=O)[nH]c2c1,35.5 µM (active)
15,COc1ccc2cc3cc(C(=O)NCCN4CCN(Cc5ccccc5)CC4)oc3nc2c1,28.2 µM (active)
16,CC(C)CN(Cc1c(O)ccc2c3c(c(=O)oc12)CCC3)CC(C)C,31.6 µM (active)
17,COC(=O)C1=C(C)NC2=C(C(=O)CCC2)C1c1cccc(C)n1 (configuration not stated),28.2 µM (active)
18,CCOC(=O)CCc1c(C)c(C#N)c2[nH]c3ccccc3n2c1=O,31.6 µM (active)
19,CCC(C)NC(=O)CCC(=O)Nc1ccc2nc(N3CC(C)CC(C)C3)cc(C)c2c1 (configuration not stated),31.6 µM (active)
20,CC(C)Cn1c(N)c(S(=O)(=O)c2cccs2)c2nc3ccccc3nc21,25.1 µM (active)
21,Cc1cc(=O)oc2c(CN(CC(C)C)CC(C)C)c(O)ccc12,31.6 µM (active)
